Laboratory results taken from PubChem BioAssay (Tox21).
Several values for one entry are separate records, joined by “and”; a condition that tells them apart may be missing. Equal values may be shown once. Records with an inconclusive call do not appear. A call without a number means that no potency is given here. Where a structure was tested more than once in an assay, its records may differ in their call. Activity calls are given as the source filed them. Unless noted, calls come from the whole dose curve; as a rule, active = well fitted curve in the direction sought with a large enough effect in the repeat runs; inconclusive = weak or mixed curves; inactive = no such curve, though single readings can be large; an effect the other way counts as inactive or inconclusive.

Columns and labels:
[1] = qHTS assay to identify small molecule antagonists of the estrogen receptor alpha (ER-alpha) signaling pathway using the BG1 cell line in the presence of 0.1 nM 17-beta-estradiol - cell viability counter screen (AID 1259241); details: VM7Luc4E2 (BG1) viability, CellTiter-Fluor protease, 22 h, 0.1 nM estradiol agonist added; series mostly up to 92.4 µM; note: nearly all actives have a fitted effect of over 40% in size
Summary of the method: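 Measures cytotoxicity alongside the ER-alpha antagonist readout: VM7Luc4E2 cells, charcoal-stripped serum, 0.1 nM 17beta-estradiol final, 22 hr compound incubation at 37C, CellTiter-Fluor fluorescence.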

[2] = qHTS assay to identify small molecule antagonists of the androgen receptor (AR) signaling pathway using the MDA cell line in the presence of 0.5 nM R1881 - cell viability counter screen (AID 1259242); details: MDA-kb2 viability, CellTiter-Fluor protease fluorescence, 16 h; series mostly up to 92.4 µM; note: nearly all actives have a fitted effect of over 45% in size; note: potency is the fitted concentration of half-maximal effect
Summary of the method: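 Cells seeded at 3,000/well and allowed 5 hr at 37C, 0% CO2 before compound transfer and R1881 (0.5 nM final) addition; 16 hr later, live-cell protease fluorescence indicated cytotoxicity.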

[3] = molecular target: Estrogen receptor (Homo sapiens) (UniProt P03372); experiment: qHTS assay to identify small molecule antagonists of the estrogen receptor alpha (ER-alpha) signaling pathway using the BG1 cell line in the presence of 0.1 nM 17-beta-estradiol (AID 1259244); details: VM7Luc4E2 (BG1) ERE-luciferase, antagonist mode, 0.1 nM E2, 22 h; series mostly up to 92.4 µM; note: nearly all actives have a fitted effect of over 50% in size; note: potency is the fitted concentration of half-maximal effect
Estrogen receptor (Homo sapiens), sequence (P03372 whole entry, looked up): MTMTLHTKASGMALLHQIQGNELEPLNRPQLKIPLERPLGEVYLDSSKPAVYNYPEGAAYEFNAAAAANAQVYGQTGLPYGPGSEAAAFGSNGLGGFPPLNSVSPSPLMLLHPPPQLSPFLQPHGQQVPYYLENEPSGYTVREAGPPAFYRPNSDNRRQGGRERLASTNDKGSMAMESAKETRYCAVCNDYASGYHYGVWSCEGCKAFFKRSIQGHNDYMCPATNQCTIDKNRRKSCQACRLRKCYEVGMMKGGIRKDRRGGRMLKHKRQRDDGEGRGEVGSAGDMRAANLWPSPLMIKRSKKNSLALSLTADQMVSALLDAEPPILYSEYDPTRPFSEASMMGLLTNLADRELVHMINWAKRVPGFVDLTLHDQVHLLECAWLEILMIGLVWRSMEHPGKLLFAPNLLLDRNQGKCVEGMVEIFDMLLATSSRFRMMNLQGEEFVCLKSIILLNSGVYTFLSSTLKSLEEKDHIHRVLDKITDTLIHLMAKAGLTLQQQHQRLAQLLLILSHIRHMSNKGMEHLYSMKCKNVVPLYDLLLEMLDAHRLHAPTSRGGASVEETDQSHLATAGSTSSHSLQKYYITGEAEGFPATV
Summary of the method: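 Luciferase signal from VM7Luc4E2 ERE-reporter cells, co-dosed with test compound and 0.1 nM final 17beta-estradiol for 22 h, read with ONE-Glo.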

[4] = qHTS assay to identify small molecule HDAC inhibitors (AID 1259364); details: HCT-116 HDAC-Glo I/II luminescence, 2 h; series mostly up to 92.4 µM; note: potency is the fitted concentration of half-maximal effect;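 note: wild-type HCT-116 cells with endogenous class I/II HDAC activity; nearly all actives have a fitted effect of over 45% in size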
Summary of the method: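 HCT-116 wt cells, 1,500/well, overnight attach. Compounds (DMSO) 2 h, 37 °C. HDAC-Glo I/II, 30 min RT. Luminescence.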

[5] = qHTS assay to identify small molecule HDAC inhibitors - cell viability counter screen (AID 1259365); details: HCT-116 viability, CellTiter-Glo ATP luminescence, 2 h; series mostly up to 92.4 µM; note: nearly all actives have a fitted effect of over 50% in size
Summary of the method: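 Following a 2hr exposure of overnight-plated wild-type HCT-116 cells to DMSO-delivered compounds, CellTiter-Glo was added and luminescence recorded after 30min at room temperature.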

[6] = qHTS assay to identify small molecule agonists of the sonic hedgehog signaling (Shh) pathway - cell viability counter screen (AID 1259366); details: NIH/3T3 Gli1-Luc viability, CellTiter-Fluor, 24 h; series mostly up to 92.4 µM; note: nearly all actives have a fitted effect of over 50% in size; note: potency is the fitted concentration of half-maximal effect
Summary of the method: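 After a 4hr attachment at 37C, NIH/3T3 cells bearing an integrated Gli1-driven luciferase reporter were dosed with compounds. Treatment lasted 24hr, with the final hour including CellTiter-Fluor for a fluorescence viability measurement.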

[7] = qHTS assay to identify small molecule antagonists of the sonic hedgehog signaling (Shh) pathway - cell viability counter screen (AID 1259367); details: NIH/3T3 Gli1-Luc viability, CellTiter-Fluor, 24 h; series mostly up to 92.4 µM; note: nearly all actives have a fitted effect of over 55% in size; note: potency is the fitted concentration of half-maximal effect
Summary of the method: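 CellTiter-Fluor signal in conditioned medium-stimulated 3T3 Gli1-Luc cells, 23 hr compound exposure, 37C.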

[8] = qHTS assay to identify small molecule agonists of the sonic hedgehog signaling (Shh) pathway (AID 1259368; calls by dose curve; note: nearly all actives have a fitted effect of over 15% in size; note: potency is the fitted concentration of half-maximal effect); details: NIH/3T3 Gli1-Luc reporter, luciferase, 24 h; series mostly up to 92.4 µM
Summary of the method: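 Following a 24 hr incubation with DMSO-dissolved compounds at 37 C, 5% CO2, Gli1-Luc NIH/3T3-derived cells received luciferase reagent for 30 min at room temperature prior to luminescence measurement.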

[9] = qHTS assay to identify small molecule phospholipidosis (PLD) inducers (AID 1259344; active = well fitted curve in the direction sought with a large enough effect; an effect the other way counts as inactive or inconclusive); details: HepG2 phospholipidosis, LipidTOX Red imaging, 24 h; series mostly up to 38.3 µM
Summary of the method: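 Accumulated phospholipid, stained red by LipidTOX during 24 h compound treatment of HepG2 cells at 37 C, is quantified from images as pit number and intensity, normalised per cell using Hoechst-stained nuclei.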

SMILES | Potency [1] | Potency [2] | Potency [3] | Potency [4] | outcome [5] | Potency [6] | Potency [7] | Potency [8] | Potency [9]
C1CN(SSN2CCOCC2)CCO1 | inactive | inactive | inactive | inactive | inactive | 53.9 µM (active) and 48.6 µM (active) | 48.1 µM (active) and 61.1 µM (active) | inactive | –
Cc1ccc(N)c([N+](=O)[O-])c1 | inactive | inactive | inactive | inactive | inactive | inactive | inactive | inactive | –
c1ccc2c(c1)ccc1cc3c(ccc4ccccc43)cc12 | inactive | inactive | inactive | 12.1 µM (active) and 15.2 µM (active) | inactive | inactive | inactive | inactive | –
Cc1ccc(C(C)(C)C)c(O)c1 | inactive | inactive | inactive | inactive | inactive | – | – | inactive | –
CN(C)C | inactive | inactive | inactive | inactive | inactive | inactive | inactive | inactive | –
C1COCCN1 | inactive | inactive | inactive | inactive | inactive | inactive | inactive | inactive | –
C=C[Si](OCCOC)(OCCOC)OCCOC | inactive | inactive | inactive | inactive | inactive | inactive | inactive | inactive | –
CCCN1C=CN(C)C1 | inactive | inactive | inactive | inactive | inactive | inactive | inactive | inactive | –
C=CN1CCCC1=O | inactive | inactive | inactive | inactive | inactive | inactive | inactive | inactive | –
NCCOCCO | inactive | inactive | inactive | inactive | inactive | inactive | inactive | inactive | –
c1ccc2ncccc2c1 | inactive | inactive | inactive | inactive | inactive | inactive | inactive | inactive | –
O=C1CCc2ccccc2O1 | inactive | inactive | inactive | inactive | inactive | inactive | inactive | inactive | –
Nc1ccc2c(c1)C(=O)c1ccccc1C2=O | inactive | inactive | inactive | 951 nM (active) and 770 nM (active) | inactive | inactive | inactive | 0.864 µM (active) | –
CCCCCCC(C)O (stereo not drawn) | inactive | inactive | inactive | inactive | inactive | inactive | inactive | inactive | –
CCCCCC=O | inactive | inactive | inactive | inactive | inactive | inactive | inactive | inactive | –
O=C(O)CCCC(=O)O | inactive | inactive | inactive | inactive | inactive | inactive | inactive | inactive | –
Oc1c(Cl)ccc(Cl)c1Cl | inactive | inactive | inactive | inactive | inactive | inactive | inactive | inactive | –
CCCCCCCCCCCCCO | inactive | inactive | inactive | inactive | inactive | inactive | inactive | inactive | –
Nc1cc([N+](=O)[O-])ccc1C(=O)O | inactive | inactive | inactive | 49.5 µM (active) and 27.3 µM (active) | inactive | inactive | inactive | inactive | –
COC(=O)C(C)Oc1ccc(Oc2ncc(C(F)(F)F)cc2Cl)cc1 (stereo not drawn) | inactive | inactive | inactive | inactive | inactive | inactive | inactive | inactive | –
COc1ccc(-c2coc3cc(O)cc(O)c3c2=O)cc1 | inactive | 54.9 µM (active) and inactive | inactive | 21.9 µM (active) and 17.2 µM (active) | inactive | inactive | inactive | inactive | –
ClC/C=C/CCl | inactive | inactive | inactive | inactive | inactive | inactive | inactive | inactive | –
CC1=CC(C)(C)Nc2ccccc21 | inactive | inactive | inactive | inactive | inactive | inactive | inactive | inactive | –
CCO[Si](CCCNC(N)=O)(OCC)OCC | inactive | inactive | inactive | inactive | inactive | inactive | inactive | inactive | –
O=S1(=O)CCCO1 | inactive | inactive | inactive | inactive | inactive | inactive | inactive | inactive | –
Cc1ccc([N+](=O)[O-])c(C)c1 | inactive | inactive | 6.11 µM (active) and inactive | inactive | inactive | inactive | inactive | inactive | –
Nc1cc(Cl)c(N)c(Cl)c1 | inactive | inactive | inactive | inactive | inactive | inactive | inactive | inactive | –
CC(C)=CCO | inactive | inactive | inactive | inactive | inactive | inactive | inactive | inactive | –

SMILES | Potency [1] | Potency [2] | Potency [3] | Potency [4] | outcome [5] | Potency [6] | Potency [7] | Potency [8] | Potency [9]
COC(=O)c1ccc(C)cc1 | inactive | inactive | inactive | inactive | inactive | inactive | inactive | inactive | –
CCOC(=O)C(C)Oc1ccc(Oc2cnc3cc(Cl)ccc3n2)cc1 (stereo not drawn) | inactive | inactive | inactive | inactive | inactive | inactive | inactive | inactive | –
Cc1ccc(C(C)(C)C)cc1 | inactive | inactive | inactive | inactive | inactive | inactive | inactive | inactive | –
C=CC(C)(O)CCC=C(C)C (stereo not drawn) | inactive | inactive | – | inactive | inactive | inactive | inactive | inactive | –
Clc1ccc(Sc2cc(Cl)c(Cl)cc2Cl)cc1 | inactive | inactive | – | inactive | inactive | inactive | inactive | inactive | –
C=CC(=O)OCCCC | inactive | inactive | – | inactive | inactive | inactive | inactive | inactive | –
C=C[C@H]1CN2CC[C@H]1C[C@@H]2[C@@H](O)c1ccnc2ccc(OC)cc12 | inactive | inactive | – | inactive | inactive | inactive | inactive | – | inactive
C=CCCCCCCCCCC | inactive | inactive | – | inactive | inactive | inactive | inactive | inactive | –
Nc1ccc(N)c(Cl)c1 | inactive | inactive | – | inactive | inactive | 61 µM (active) | – | inactive | –
Cc1ccc(C)c(O)c1 | inactive | inactive | – | inactive | inactive | inactive | inactive | inactive | –
C[N+](C)(C)CCO | inactive | inactive | – | inactive | inactive | inactive | inactive | inactive | inactive
O=C(CCCN1CCC(O)(c2ccc(Cl)cc2)CC1)c1ccc(F)cc1 | inactive | inactive | – | inactive | inactive | 68.6 µM (active) and inactive | inactive | inactive | –
CC/C(=C(/CC)c1ccc(O)cc1)c1ccc(O)cc1 | inactive | inactive | – | – | inactive | inactive | inactive | – | inactive
CC1(C)NC(=O)N(c2ccc([N+](=O)[O-])c(C(F)(F)F)c2)C1=O | inactive | inactive | – | inactive | inactive | inactive | inactive | inactive | inactive
CCCCCCOCCOCCO | inactive | inactive | – | inactive | inactive | inactive | inactive | inactive | –
NC[C@H](O)c1ccc(O)c(O)c1 | inactive | inactive | – | inactive | inactive | inactive | inactive | inactive | inactive
O=C1OC2(c3ccccc31)c1cc(I)c(O)c(I)c1Oc1c2cc(I)c(O)c1I | – | 9.71 µM (active) [middle of 4 runs] | – | inactive | – | 15.5 µM (active) [middle of 4 runs] | 15.5 µM (active) [middle of 4 runs] | inactive | inactive
Cc1cccc(Nc2ccccc2C(=O)O)c1C | inactive | inactive | – | inactive | inactive | inactive | inactive | inactive | inactive
C=CCOC(=O)C(=C)C | inactive | inactive | – | inactive | inactive | inactive | inactive | inactive | –
CCCCCCCCCCC(CO)CCCCCCCC (stereo not drawn) | inactive | inactive | – | inactive | inactive | inactive | inactive | inactive | inactive
COc1ccc(C(=O)c2ccccc2O)c(O)c1 | inactive | inactive | – | inactive | inactive | inactive | inactive | inactive | inactive
CN1CCOCC1 | inactive | inactive | – | inactive | inactive | inactive | inactive | inactive | –
Cc1ccc2c(c1)C(=O)OC2=O | inactive | inactive | – | inactive | inactive | inactive | inactive | inactive | –
CCC(=O)O[C@H]1[C@H](O[C@@H]2[C@@H](C)[C@H](O[C@H]3C[C@@](C)(OC)[C@@H](O)[C@H](C)O3)[C@@H](C)C(=O)O[C@H](CC)[C@@](C)(O)[C@H](O)[C@@H](C)C(=O)[C@H](C)C[C@@]2(C)O)O[C@H](C)C[C@@H]1N(C)C | inactive | inactive | – | inactive | inactive | 16.1 µM (active) and inactive | 14.4 µM (active) | inactive | –
c1ccc2cc3ccccc3cc2c1 | inactive | inactive | inactive | – | inactive | inactive | inactive | inactive | –
O=C(O)CCCCCCCCCCCC(=O)O | inactive | inactive | – | 30.1 µM (active) and 27.3 µM (active) | inactive | inactive | inactive | inactive | –
C[C@]12CC[C@@H]3c4ccc(O)cc4CC[C@H]3[C@@H]1CC[C@@H]2O | inactive | inactive | – | inactive | inactive | inactive | inactive | inactive | inactive
